# Cruzain noTriton: inhibitors of Trypanosoma cruzi cruzain without detergent; purified cruzain, Z-FR-AMC fluorescence, no detergent; Potency, µM, without a hit: max response, negative = inhibition, actives largely listed as inhibitors; 2.3% of 200,000 active; AID 1476;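 further: plate controls were enzyme without inhibitor for no effect and buffer without enzyme for full effect; nearly all actives have a fitted effect of over 40% in size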
# Target sequence (P25779 123-467 limits assumed): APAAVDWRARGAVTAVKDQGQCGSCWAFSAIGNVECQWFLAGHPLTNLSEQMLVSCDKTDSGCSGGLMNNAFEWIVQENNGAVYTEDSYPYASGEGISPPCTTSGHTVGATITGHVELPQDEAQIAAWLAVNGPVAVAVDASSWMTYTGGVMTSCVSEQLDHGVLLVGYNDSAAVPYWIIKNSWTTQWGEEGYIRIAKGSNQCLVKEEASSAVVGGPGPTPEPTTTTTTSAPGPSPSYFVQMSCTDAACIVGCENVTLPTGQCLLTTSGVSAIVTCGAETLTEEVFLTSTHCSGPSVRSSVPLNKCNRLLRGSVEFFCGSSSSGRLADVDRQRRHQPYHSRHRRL
#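 Detergent-free condition (0.00005% Triton X-100) in acetate buffer pH 5.5 with DTT. 1.5 nM enzyme and compound were pre-mixed 15 min, then 2 uM Z-FR-AMC substrate added; reaction progress from fluorescence change between first and third reads (60 s).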
# Cruzain Triton: blocks cruzain activity in presence of Triton detergent; P25779; purified cruzain, Z-FR-AMC fluorescence, 0.01% Triton; Potency, µM, without a hit: max response, negative = inhibition, most hits filed as inhibitors; 0.43% of 200,000 active; AID 1478;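 further: plate controls were neutral wells for no effect and buffer without enzyme for full effect; nearly all actives have a fitted effect of over 40% in size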
#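 Sodium acetate buffer (100 mM, pH 5.5) containing 5 mM DTT and 0.01% Triton X-100 hosted 1.5 nM cruzain and test compound for 15 min at room temperature. Cleavage of 2 uM Z-FR-AMC was then tracked by fluorescence.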
# * hit, by the source's call; ? = inconclusive. An excerpt weighted towards active compounds, which were near 2.6% of everything screened. The call rests on the fitted dose curve; in most records, active means well fitted curve in the direction sought with a large enough effect; inconclusive means small, poorly fitted or top-dose-only effect, or another doubt; inactive means no such curve, though single readings can be large; an effect the other way counts as inactive or inconclusive. Potency means the concentration at half of the fitted maximal effect.
SMILES,Cruzain noTriton,Cruzain Triton
Cc1ccc(S(=O)(=O)c2nnn3c2nc(NC(C)C)c2sccc23)cc1,15%,1%
O=C(Cn1ncc2c3ccccc3n(Cc3ccc(Cl)cc3)c2c1=O)N1CCCCCC1,11%,-3%
S=C(S)O[C@@H]1C[C@@H]2C[C@H]1[C@@H]1CCC[C@H]21,13%,-9%
COc1ccc(C(=O)c2sc(Nc3cccc(OC)c3)c(C(=O)Nc3cccc(C)c3C)c2N)cc1,6.3µM*,0%
COC(=O)/C=C1/SC(=NC(=O)c2ccccc2)NC1=O,1%,-22%
COc1ccc(NC(=O)Cn2c(=O)n(Cc3ccco3)c(=O)c3sc4ccccc4c32)c(OC)c1,3%,-3%
N#Cc1ccc(NC(=O)Nc2ccc(Cl)cc2)cc1,10µM*,-1%
CCn1c(C)c(C)c2cc(C(=O)NCCc3cc(OC)c(OC)c(OC)c3)ccc21,?,-1%
COc1ccc(NC(=O)/C(C#N)=C\c2cc(C)n(-c3ccc(Oc4ccc([N+](=O)[O-])cn4)cc3)c2C)cc1,7.9µM*,1%
CCOc1ccc(CCNC(c2nnc(-c3ccccc3)o2)c2ccccc2Cl)cc1OCC (stereo not drawn),-3%,1%
O=C(COC(=O)C(Cc1c[nH]c2ccccc12)NC(=O)c1ccc(Cl)cc1)c1ccc(Cl)cc1 (stereo not drawn),?,-2%
N#CCSc1nc2ccc(N3CCCCC3)cc2c(=O)n1Cc1ccccc1,25µM*,-1%
COc1cccc(CNC(=O)CCc2c(C)nc3c(c(C)nn3-c3ccc(C)c(C)c3)c2C)c1,-22%,-4%
CC(=O)c1ccc(NC(=O)C2CCC(CNS(=O)(=O)c3cccc4nsnc34)CC2)cc1 (stereo not drawn),-4%,-2%
O=C(Nc1nc(-c2ccc(S(=O)(=O)N3CCCC3)cc2)cs1)c1cccs1,-27%,-5%
CCCc1nn2c(=O)cc(COc3ccc(/C=C(\C#N)C(=O)Nc4ccc(F)cc4)cc3)nc2s1,-6%,0%
COc1ccc(-c2cc(-c3ccccc3)c(C#N)c(SCC(=O)Nc3ncc(C)s3)n2)cc1,?,-3%
CCc1ccc(NC(=O)c2ccc3c(c2)c(C)c(C)n3Cc2ccccc2)cc1,13µM*,2%
O=C(Nc1ccccc1N1CCN(c2ccc(F)cc2)CC1)c1ccccc1,?,1%
CCC(C(=O)Nc1ccc(C(C)C)cc1)n1nc(C)n2c(cc3cc(C)ccc32)c1=O (stereo not drawn),?,-6%
CC1(C)CCC(C)(C)c2cc(C(=O)Nc3ccc(C(=O)O)cc3)ccc21,-10%,2%
Cc1c2cnn(-c3ccccc3)c(=O)c2c(C)n1CC(=O)NCc1ccccc1,5%,-3%
CCn1c2ccccc2c2cc(NC(=O)CSc3nnc(-c4cccc(Cl)c4)o3)ccc21,10µM*,6%
COC(=O)[C@@H]1C[C@@]2(O)[C@H](O)[C@H](O)[C@H](O)C[C@H]2N1Cc1ccc(N2CCOCC2)cc1,3%,2%
Cc1oc(C)c2c(=O)cc(-c3ccc4c(c3)OCO4)cc(OC(=O)c3ccccc3Cl)c12,-4%,-2%
SMILES,Cruzain noTriton,Cruzain Triton
Cc1c(/C=C(\C#N)C(=O)Nc2cccc(Cl)c2)c2ccccc2n1Cc1ccccc1,4µM*,-4%
O=C(N/N=C/c1cn(CCOc2ccccc2)c2ccccc12)c1ccncc1,?,-10%
O=C(Nc1nc(-c2ccccc2)cs1)C1c2ccccc2Oc2ccccc21,20µM*,5%
O=C1CN(C(=O)COC(=O)Cc2ccsc2)c2ccccc2N1,-3%,-2%
CC(=O)c1ccc(N2CCN(c3ncnc4c3c(-c3ccccc3)cn4-c3cccc(C)c3)CC2)cc1,?,5%
CCN(CC)C(=O)CSc1nnc(CCN)o1,-10%,4%
O=C(O)c1ccc(NC(=S)NC(NC(=O)c2ccco2)C(Cl)(Cl)Cl)cc1 (stereo not drawn),9%,-5%
CC(=O)Nc1ccc(-c2c(C)cc3oc(=O)cc(-c4ccccc4)c3c2C)cc1,-22%,-1%
Cc1ccc(CNc2nc(-c3ccco3)nn2S(C)(=O)=O)cc1,2%,-2%
Cc1ccc([N+](=O)[O-])cc1S(=O)(=O)N1CCn2cccc2C1c1ccccc1 (stereo not drawn),?,-2%
NS(=O)(=O)c1ccc(N=Nc2cc3ccccc3c(C(=O)O)c2O)cc1,-8%,-1%
Cc1[nH]n(C(N)=S)c(=O)c1C(c1ccccc1)C(C#N)C#N (stereo not drawn),20%,1%
CCOC(=O)c1sc(NC(=O)c2ccc(CC)s2)nc1C,16µM*,4%
N#C/C(=C\c1ccc(-c2ccc(F)cc2F)o1)c1nc2ccccc2[nH]1,13µM*,-5%
Cc1ccc(NC(=O)CSc2nc3ccccc3nc2Cc2ccccc2)c(Cl)c1,-21%,2%
O=[N+]([O-])c1cccc2ccc(/C=C/c3ccc(Cl)cc3)nc12,10µM*,-5%
CCOC(=O)NC(=O)/C(C#N)=N\Nc1ccc(Cl)cc1,5µM*,-2%
